Experimental data published in PubChem BioAssay (NCATS).
Unmarked numbers belong to inactive results. Records with an inconclusive call do not appear. Active and inactive are the calls of the source. Calls come from the whole dose curve; as a rule, active = well fitted curve in the direction sought with a large enough effect; inconclusive = small, poorly fitted or top-dose-only effect, or another doubt; inactive = no such curve, though single readings can be large; an effect the other way counts as inactive or inconclusive.

System: not listed separately
Assay: Cell Viability - LYMP1-002 - Assay at 16 hr (AID 948); note: potency is the fitted concentration of half-maximal effect;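 for activity change, negative = cytotoxicity: 0% = DMSO alone and full effect = 92 µM tetraoctylammonium bromide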
Details: LYMP1-002 lymphoblastoid cell viability; series mostly up to 92.2 µM; activity change, negative = cytotoxicity: at the top concentration
Outline: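 Human lymphoblastoid cells (LYMP1-002), 2500/well, were preincubated 5 hr at 37 C, then exposed to compounds for 16 hr at 37 C in complete medium. Cellular ATP was read by CellTiter-Glo luminescence after 30 min at room temperature; AC50 from Hill fits.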

Structure (SMILES) | activity change, negative = cytotoxicity | Potency
Nc1ccc(Sc2ccc(N)cc2)cc1 | -9.57% | 
COC(C)(C)CCCC(C)C/C=C/C(C)=C/C(=O)OC(C)C (stereo not drawn) | -3.79% | 
O=S(=O)(c1ccc(Cl)cc1)c1ccc(Cl)cc1 |  | inactive
CC(C)(O)C(=O)Nc1ccc([N+](=O)[O-])c(C(F)(F)F)c1 | -7.3% | 
CCOP(=O)(NC(C)C)Oc1ccc(SC)c(C)c1 (stereo not drawn) | -3.66% | 
O=[N+]([O-])c1c2ccccc2cc2ccccc12 | -9.02% | 
Nc1ccc(Cl)cc1N | -5.97% | 
CCCCOC(=O)c1ccccc1C(=O)OCc1ccccc1 | -8.22% | 
CCCCC(CC)COC(=O)c1ccccc1C(=O)OCC(CC)CCCC (stereo not drawn) | -10.3% | 
c1cc2ccc3cccc4ccc(c1)c2c34 | 0.0765% | 
CC(=O)[O][Hg][c]1ccccc1 |  | 6.31 µM (active)

System: not listed separately
Assay: MultiTox-Fluor Cytotoxicity Assay - LYMP1-002 - Live Cells (AID 955); note: potency is the fitted concentration of half-maximal effect; for viability change, negative = cytotoxic: % is set by controls: 0 for no effect and ±100 for the full control effect
Details: LYMP1-002 lymphoblastoid live-cell protease fluorescence viability; series mostly up to 46.1 µM; viability change, negative = cytotoxic: at the top concentration
Outline: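 LYMP1-002 lymphoblastoid cells; 2500 cells/well; 16 hr compound exposure, 37 C; MultiTox-Fluor reagent 60 min RT; live-cell fluorescence Ex/Em=405/510; qHTS concentration-response, Hill-equation AC50; tetraoctylammonium bromide positive control.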

Structure (SMILES) | viability change, negative = cytotoxic | Potency
Nc1ccc(Sc2ccc(N)cc2)cc1 | -7.28% | 
COC(C)(C)CCCC(C)C/C=C/C(C)=C/C(=O)OC(C)C (stereo not drawn) | 16% | 
O=S(=O)(c1ccc(Cl)cc1)c1ccc(Cl)cc1 |  | inactive
CC(C)(O)C(=O)Nc1ccc([N+](=O)[O-])c(C(F)(F)F)c1 | -2.91% | 
CCOP(=O)(NC(C)C)Oc1ccc(SC)c(C)c1 (stereo not drawn) | -14.7% | 
O=[N+]([O-])c1c2ccccc2cc2ccccc12 | 3.38% | 
Nc1ccc(Cl)cc1N | -8.24% | 
CCCCOC(=O)c1ccccc1C(=O)OCc1ccccc1 | 6.35% | 
CCCCC(CC)COC(=O)c1ccccc1C(=O)OCC(CC)CCCC (stereo not drawn) | 8.8% | 
c1cc2ccc3cccc4ccc(c1)c2c34 | 5.45% | 
CC(=O)[O][Hg][c]1ccccc1 |  | 3.16 µM (active)

Target: Alpha-galactosidase (Coffea arabica) (UniProt Q42656)
Assay: Counterscreen for Glucocerebrosidase Inhibitors: qHTS Assay for Coffee Bean alpha-Galactosidase at pH 4.5 (AID 957);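 note: plate controls were enzyme alone for no effect and no enzyme for full effect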
Details: purified coffee bean alpha-galactosidase, fluorogenic substrate; series mostly up to 76.9 µM; activity change, negative = inhibition: at the top concentration
Outline: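 Fluorogenic read-out: 4-methylumbelliferone at Ex 365/Em 440 nm after NaOH/glycine stop (pH 10). Enzyme 2 nM, 4-MU-alpha-galactoside 80 uM, citrate buffer pH 4.5, 20 min RT; normalized to no-enzyme and enzyme controls.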

Chain of Alpha-galactosidase (Coffea arabica) (Q42656 whole entry, looked up): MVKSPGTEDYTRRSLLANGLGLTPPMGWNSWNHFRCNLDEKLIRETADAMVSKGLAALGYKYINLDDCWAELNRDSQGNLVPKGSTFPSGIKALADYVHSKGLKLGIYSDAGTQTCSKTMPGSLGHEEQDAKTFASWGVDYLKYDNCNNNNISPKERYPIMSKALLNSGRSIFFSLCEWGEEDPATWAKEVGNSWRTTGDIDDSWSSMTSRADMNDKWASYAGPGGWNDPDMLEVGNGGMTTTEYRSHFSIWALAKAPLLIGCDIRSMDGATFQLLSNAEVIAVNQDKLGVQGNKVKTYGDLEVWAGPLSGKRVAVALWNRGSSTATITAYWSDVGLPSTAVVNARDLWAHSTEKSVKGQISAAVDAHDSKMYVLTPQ

Structure (SMILES) | activity change, negative = inhibition
Cc1cccc(C#Cc2ccccc2)n1 | 0.0404%
CCOC(=O)C1=C[C@@]2(CC)CCCN3CCc4c(n1c1ccccc41)[C@H]32 | 2.68%
C[N+](C)(C)CC(=O)O | -1.78%
CCc1c(C)[nH]c2c1C(=O)C(CN1CCOCC1)CC2 (stereo not drawn) | -0.35%
CC(C)(Sc1ccc(CCN(CCCCC2CCCCC2)C(=O)NC2CCCCC2)cc1)C(=O)O | 2.02%
NCCS | -1.17%
CS(=O)(=O)Nc1ccc([N+](=O)[O-])cc1Oc1ccccc1 | -5.04%
CCn1cc(C(=O)O)c(=O)c2cc3c(cc21)OCO3 | -6.09%
CC(=O)Oc1ccccc1C(=O)O | 3.19%
C[C@]12C[C@H](O)[C@H]3[C@@H](CCC4=CC(=O)CC[C@@]43C)[C@@H]1CC[C@@H]2C(=O)CO | 1.84%
CCN(CC)CCNC(=O)c1ccc(NC(C)=O)cc1 | 2.61%
CCN1CCc2nc(N)oc2CC1 | -1.85%
CC#C[C@]1(O)CC[C@H]2[C@@H]3CCC4=CC(=O)CCC4=C3[C@H](c3ccc(N(C)C)cc3)C[C@@]21C | -12.6%

System: not listed separately
Assay: MultiTox-Fluor Cytotoxicity Assay - LYMP1-002 - Dead Cells (AID 960);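 note: 0% = DMSO and 100% = tetraoctylammonium bromide; nearly all actives have a fitted effect of over 60% in size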
Details: LYMP1-002 lymphoblastoid cells, dead-cell protease fluorescence; series mostly up to 46.1 µM; cytotoxicity (dead cells): at the top concentration
Outline: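 Readout: fluorescence at 485/520 from cell-impermeant bis-AAF-R110 cleaved by proteases leaking from damaged cells. LYMP1-002 lymphoblastoid line, 16 hr compound treatment at 37 C, concentration-response in qHTS format; Hill-equation AC50 values.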

Structure (SMILES) | cytotoxicity (dead cells)
Nc1ccc(Sc2ccc(N)cc2)cc1 | -21.7%
COC(C)(C)CCCC(C)C/C=C/C(C)=C/C(=O)OC(C)C (stereo not drawn) | 20.1%
O=S(=O)(c1ccc(Cl)cc1)c1ccc(Cl)cc1 | 27.1%
CCOP(=O)(NC(C)C)Oc1ccc(SC)c(C)c1 (stereo not drawn) | 10.2%
O=[N+]([O-])c1c2ccccc2cc2ccccc12 | 26.3%
Nc1ccc(Cl)cc1N | -9.92%
c1cc2ccc3cccc4ccc(c1)c2c34 | -13.4%
CC(=O)[O][Hg][c]1ccccc1 | -152%
